Experimental findings from PubChem BioAssay (NCATS) are described below.

Inconclusive results are not listed. Calls of active or inactive are those of the source. Unless noted, calls come from the whole dose curve.

In experiment [1] the target is Peroxisome proliferator-activated receptor delta (Homo sapiens) (UniProt Q03181). Description: qHTS assay for small molecule agonists of peroxisome proliferator-activated receptor delta signaling (AID 588534).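 Note: 0% = DMSO basal wells and 100% = positive control agonist at 10 µM.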 The essentials:
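Cell-based beta-lactamase reporter assay run in agonist mode: cells seeded and incubated 5 hrs at 37 C, compounds added and incubated 18 hrs at 37 C. CCF4 dye fluorescence read after 2 hrs at RT; EC50 and efficacy from Hill fits.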

The nature of experiment [2]: qHTS assay for small molecule antagonists of peroxisome proliferator-activated receptor delta signaling (AID 588535; active = well fitted inhibition curve with a large enough effect in the signal ratio, with a control signal flat, not every such curve was filed as active; the % refers to the signal ratio;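 for max response: cells co-treated with a PPAR-delta agonist as stimulator during compound exposure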). To be noted: HEK293T PPARd-UAS-bla, beta-lactamase FRET ratio, 18 h; 460 nm channel. The essentials: (§1)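 GeneBLAzer PPAR-delta-UAS-bla HEK293T cells in medium with 2% charcoal/dextran FBS were preincubated 5 hrs at 37 C, then given compounds, incubated 18 hrs at 37 C, and read by CCF4 beta-lactamase fluorescence; IC50 from Hill fits.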

For experiment [3], the target named is Peroxisome proliferator-activated receptor delta (Homo sapiens) (UniProt Q03181). The description is as above. In outline:
as §1

For experiment [4], the target named is Retinoic acid receptor RXR-alpha (Homo sapiens) (UniProt P19793). Description: qHTS assay for small molecule agonists of retinoid X receptor alpha signaling (AID 588544).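 Note: 0% = DMSO basal wells and 100% = reference agonist.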
Chain of Retinoic acid receptor RXR-alpha (Homo sapiens) (P19793 whole entry, looked up): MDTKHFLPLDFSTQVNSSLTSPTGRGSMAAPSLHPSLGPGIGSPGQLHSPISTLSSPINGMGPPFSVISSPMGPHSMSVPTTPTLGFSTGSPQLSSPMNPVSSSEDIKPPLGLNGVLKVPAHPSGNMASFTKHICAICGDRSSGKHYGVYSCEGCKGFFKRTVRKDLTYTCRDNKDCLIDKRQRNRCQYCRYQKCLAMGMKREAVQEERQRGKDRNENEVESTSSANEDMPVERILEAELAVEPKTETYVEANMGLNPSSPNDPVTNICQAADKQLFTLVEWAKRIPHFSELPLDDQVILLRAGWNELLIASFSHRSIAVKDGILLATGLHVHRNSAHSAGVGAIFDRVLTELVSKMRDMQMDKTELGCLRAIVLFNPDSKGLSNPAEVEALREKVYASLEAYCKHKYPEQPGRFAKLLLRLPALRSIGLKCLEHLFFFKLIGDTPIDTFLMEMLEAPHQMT
For experiment [5], the target named is Thyroid hormone receptor beta (Homo sapiens) (UniProt P10828). Description: qHTS assay for small molecule agonists of thyroid hormone receptor beta signaling (AID 588545). The essentials:
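Agonist activity was read as beta-lactamase CCF4 fluorescence (405 ex, 460/530 em), scaled between DMSO (0%) and 10 nM T3 (100%), then Hill-fitted for EC50 and efficacy. HEK 293 TR-UAS-bla cells in 2% charcoal/dextran FBS medium were exposed 18 h at 37 C.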

Experiment [6] can be described thus: qHTS assay for small molecule antagonists of retinoid X receptor alpha signaling (AID 588546; active = well fitted inhibition curve with a large enough effect in the signal ratio, with a control signal flat, not every such curve was filed as active; the % refers to the signal ratio;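 note: cells stimulated with 9-cis-retinoic acid as agonist; % is set by controls: 0 for no effect and ±100 for the full control effect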). Conditions: HEK293T RXRa-UAS-bla, beta-lactamase ratio, antagonist mode; measured here: W530 green channel, cytotoxicity proxy. The essentials: (§2)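 Beta-lactamase reporter inhibition, read as CCF4 fluorescence ratio (ex 405, em 460/530 nm) after 2 h at RT. HEK293T UAS-bla cells, 2500/well, were stimulated with 9-cis-RA at 500 or 100 nM final alongside test compound for 18 h at 37 C.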

Experiment [7] concerns the target Retinoic acid receptor RXR-alpha (Homo sapiens) (UniProt P19793). Described as above. Conditions: HEK293T RXRa-UAS-bla, beta-lactamase ratio, antagonist mode. In outline: as §2
The target of experiment [8] is Thyroid hormone receptor beta (Homo sapiens) (UniProt P10828). As to the kind of experiment: qHTS assay for small molecule antagonists of thyroid hormone receptor beta signaling (AID 588547; active = well fitted inhibition curve with a large enough effect in the signal ratio, with a control signal flat, not every such curve was filed as active; the % refers to the signal ratio;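 note: cells stimulated with 0.4 nM T3 agonist during compound exposure; series mostly up to about 77 µM; % is set by controls: 0 for no effect and ±100 for the full control effect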). Conditions: TR-UAS-bla HEK293, beta-lactamase ratio, antagonist mode, 18 h. The essentials:
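TR-UAS-bla GripTite HEK293 cells in 2% charcoal/dextran FBS medium were preincubated 4 h at 37 C, given compound (0.59 nM to 92 uM) plus 0.4 nM T3 (final) for 18 h, then CCF4 for 2 h at RT; Hill fit gave IC50.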

Experiment [9] in a line: qHTS assay for small molecule activators of the p53 signaling pathway (AID 651743; active = well fitted activation curve with a large enough effect in the signal ratio, not every such curve was filed as active; the % refers to the signal ratio; note: series mostly up to about 92 µM; % of control where 0% means no effect). Conditions: HCT-116 p53RE-bla, beta-lactamase FRET ratio, 16 h; activation: stronger effect = higher value. In outline:
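p53RE-bla HCT-116 cells with a stably integrated beta-lactamase reporter under p53 response elements were plated, rested 5 hours at 37 C/5% CO2, then exposed to compounds in DMSO for 16 hours at 37 C. LiveBLAzer B/G FRET substrate was read after 2 hours at room temperature.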

Experiment [10] in a line: qHTS assay for small molecule activators of the nuclear factor-kappa B (NF-kB) signaling pathway (AID 651749; active = well fitted activation curve with a large enough effect in the signal ratio; the % refers to the signal ratio; note: series mostly up to about 77 µM; % of control where 0% means no effect). To be noted: NF-kB-bla ME-180 cells, beta-lactamase FRET ratio, 16 h; activation: stronger effect = higher value. The essentials:
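ME-180 cells stably carrying a beta-lactamase reporter under an NF-kB response element were exposed to compound or DMSO vehicle for 16 hr at 37C, 5% CO2. Pathway activation was read by FRET, since reporter expression disrupts FRET.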

A short description of experiment [11]: qHTS assay for environmental chemicals that activate the Aryl hydrocarbon Receptor (AhR) signaling pathway (AID 651777; active = well fitted curve in the direction sought with a large enough effect; an effect the other way counts as inactive or inconclusive; note: % of control where 0% means no effect; nearly all actives have a fitted effect of over 15% in size). Conditions: 1A2-DRE human hepatoma cells, luciferase, 24 h; activation: stronger effect = higher value. In outline:
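Measured luciferase activity, read 30 min after One-Glo addition at room temperature, from human hepatoma cells bearing a dioxin response element–CYP1A2 promoter reporter and exposed to compound for 24 hr at 37 C.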

The target in experiment [12] is Peroxisome proliferator-activated receptor alpha (Homo sapiens) (UniProt Q07869). Description: qHTS assay for small molecule agonists of the peroxisome proliferator-activated receptor alpha (PPARalpha) signaling pathway (AID 651778; active = well fitted curve in the direction sought with a large enough effect; an effect the other way counts as inactive or inconclusive; note: % of control where 0% means no effect). Conditions: PathHunter PPARalpha complementation, chemiluminescence, 6 h; max response: stronger effect = higher value. The essentials: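 Cells plated at 2,000/well and held overnight at 37 C, 5% CO2, then compound added by pin tool for 6 hr; after PathHunter detection reagent and 60 min at room temperature, chemiluminescence from enzyme complementation was read.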
Chain of Peroxisome proliferator-activated receptor alpha (Homo sapiens) (Q07869 whole entry, looked up): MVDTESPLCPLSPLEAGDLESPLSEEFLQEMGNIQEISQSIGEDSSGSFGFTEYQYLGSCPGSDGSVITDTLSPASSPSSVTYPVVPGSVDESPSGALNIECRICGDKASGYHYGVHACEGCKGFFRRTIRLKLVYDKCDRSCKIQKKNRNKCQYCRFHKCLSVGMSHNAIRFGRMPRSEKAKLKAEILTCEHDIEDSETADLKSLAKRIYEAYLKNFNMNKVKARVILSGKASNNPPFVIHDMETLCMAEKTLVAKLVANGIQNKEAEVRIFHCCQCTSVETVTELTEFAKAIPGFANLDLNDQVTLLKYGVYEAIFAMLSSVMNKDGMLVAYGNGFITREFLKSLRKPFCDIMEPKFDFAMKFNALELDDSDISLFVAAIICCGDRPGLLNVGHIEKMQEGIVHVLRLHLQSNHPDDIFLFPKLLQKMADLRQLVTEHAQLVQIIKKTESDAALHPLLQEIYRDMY

The nature of experiment [13]: qHTS assay for small molecule agonists of the antioxidant response element (ARE) signaling pathway measured by Nrf2-dependant transcriptional activity - cell viability counter screen (AID 720653; active = well fitted curve in the direction sought with a large enough effect in the repeat runs; an effect the other way counts as inactive or inconclusive; note: % is set by controls: 0 for no effect and ±100 for the full control effect). Conditions: ARE-bla HepG2 viability, CellTiter-Glo ATP luminescence, 16 h; max response: stronger effect = lower value. The essentials:
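ARE-bla HepG2 cells (2,000/well) rested 5 hrs at 37C/5% CO2, then exposed to compounds in DMSO for 16 hrs. Viability was read in the same wells as intracellular ATP by luminescence, 30 min at room temperature after reagent addition.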

Experiment [14] in a line: qHTS assay for cell viability of HEK293 cells (AID 743288; active = well fitted curve in the direction sought with a large enough effect; an effect the other way counts as inactive or inconclusive; note: % is set by controls: 0 for no effect and ±100 for the full control effect; nearly all actives have a fitted effect of over 50% in size). To be noted: ATP luminescence (CellTiter-Glo), 18 h; max response: stronger effect = lower value. The essentials:
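Environmental chemicals tested in qHTS format against parental HEK293 cells; 18 h treatment, 37 C; read-out ATP luminescence (CellTiter-Glo), 30 min RT development.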

Experiment [15] in a line: qHTS assay for cell viability of the p53RE-bla HCT-116 cell line (AID 743292; active = well fitted curve in the direction sought with a large enough effect; an effect the other way counts as inactive or inconclusive; note: % is set by controls: 0 for no effect and ±100 for the full control effect; nearly all actives have a fitted effect of over 55% in size). The essentials:
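Intracellular ATP of p53RE-bla HCT-116 cells measured by luciferase luminescence following 16 h compound incubation at 37 C; DMSO-only wells served as vehicle controls.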

The target in experiment [16] is Nuclear receptor subfamily 1 group I member 2 (Rattus norvegicus) (UniProt Q9R1A7). As to the kind of experiment: qHTS assay for small molecule activators of the rat pregnane X receptor (rPXR) signaling pathway (AID 651751; call rule not given here; note: 0% is about no effect). To be noted: rPXR reporter cells, luciferase (One-Glo), 24 h.
Chain of Nuclear receptor subfamily 1 group I member 2 (Rattus norvegicus) (Q9R1A7 whole entry, looked up): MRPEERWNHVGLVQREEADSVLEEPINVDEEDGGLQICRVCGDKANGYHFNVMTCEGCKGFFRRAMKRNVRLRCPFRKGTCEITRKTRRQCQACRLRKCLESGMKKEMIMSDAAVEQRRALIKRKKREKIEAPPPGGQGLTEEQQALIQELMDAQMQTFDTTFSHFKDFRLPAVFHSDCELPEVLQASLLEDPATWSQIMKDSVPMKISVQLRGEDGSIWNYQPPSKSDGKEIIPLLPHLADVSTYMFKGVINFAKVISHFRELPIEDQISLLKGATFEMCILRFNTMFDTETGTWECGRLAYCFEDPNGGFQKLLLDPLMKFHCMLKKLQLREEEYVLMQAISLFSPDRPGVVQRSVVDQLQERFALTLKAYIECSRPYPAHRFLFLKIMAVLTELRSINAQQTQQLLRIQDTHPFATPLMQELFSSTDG
The target of experiment [17] is Estrogen receptor (Homo sapiens) (UniProt P03372). As to the kind of experiment: qHTS assay for small molecule agonists of estrogen receptor alpha signaling (AID 588514).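 Note: 0% = vehicle only and 100% = reference agonist; nearly all actives have a fitted effect of over 70% in size.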 In outline: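 ER-alpha-UAS-bla GripTite HEK 293 cells in medium with 2% charcoal/dextran-treated FBS were treated with compound titrations at 37 C for 18 hrs; beta-lactamase reporter read by CCF4 fluorescence after 2 hrs at RT.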
Chain of Estrogen receptor (Homo sapiens) (P03372 whole entry, looked up): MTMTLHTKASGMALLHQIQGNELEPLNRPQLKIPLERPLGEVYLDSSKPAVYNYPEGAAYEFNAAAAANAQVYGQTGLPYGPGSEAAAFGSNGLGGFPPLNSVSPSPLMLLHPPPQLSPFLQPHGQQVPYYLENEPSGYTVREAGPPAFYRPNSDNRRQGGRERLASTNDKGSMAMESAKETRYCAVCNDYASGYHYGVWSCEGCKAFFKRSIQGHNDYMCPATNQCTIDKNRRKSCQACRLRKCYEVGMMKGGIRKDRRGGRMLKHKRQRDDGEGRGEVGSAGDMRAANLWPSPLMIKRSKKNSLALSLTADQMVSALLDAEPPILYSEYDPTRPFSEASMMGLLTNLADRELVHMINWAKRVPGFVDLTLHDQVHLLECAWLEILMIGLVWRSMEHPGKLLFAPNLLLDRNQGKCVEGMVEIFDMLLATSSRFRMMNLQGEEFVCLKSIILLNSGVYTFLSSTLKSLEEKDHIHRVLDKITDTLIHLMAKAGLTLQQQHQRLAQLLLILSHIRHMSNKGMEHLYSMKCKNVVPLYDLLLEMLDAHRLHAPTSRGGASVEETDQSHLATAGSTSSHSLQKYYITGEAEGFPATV

The target of experiment [18] is Vitamin D3 receptor (Homo sapiens) (UniProt P11473). As to the kind of experiment: qHTS assay for small molecule antagonists of vitamin D receptor signaling (AID 588541).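 Note: receptor activated by calcitriol during compound treatment; series mostly up to about 77 µM; % is set by controls: 0 for no effect and ±100 for the full control effect.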 In outline: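 VDR-UAS-bla HEK293T cells (2000/well, 2% charcoal-stripped FBS) were treated with titrated compounds plus 1-alpha,25-dihydroxyvitamin D3 (50 nM or 3 nM final) for 16 h at 37 C. CCF4 beta-lactamase fluorescence was read; Hill fits gave IC50.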
Chain of Vitamin D3 receptor (Homo sapiens) (P11473 whole entry, looked up): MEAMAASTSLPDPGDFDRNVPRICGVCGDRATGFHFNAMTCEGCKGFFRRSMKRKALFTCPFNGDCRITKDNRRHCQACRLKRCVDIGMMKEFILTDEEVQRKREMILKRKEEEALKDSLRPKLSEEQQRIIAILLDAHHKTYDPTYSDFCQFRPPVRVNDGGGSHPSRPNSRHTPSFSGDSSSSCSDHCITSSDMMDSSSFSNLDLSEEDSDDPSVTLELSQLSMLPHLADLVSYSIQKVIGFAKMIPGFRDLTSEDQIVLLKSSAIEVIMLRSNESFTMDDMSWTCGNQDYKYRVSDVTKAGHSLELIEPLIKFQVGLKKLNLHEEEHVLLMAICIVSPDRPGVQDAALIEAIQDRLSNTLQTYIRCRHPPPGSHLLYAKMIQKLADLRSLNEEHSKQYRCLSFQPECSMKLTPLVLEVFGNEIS

Experiment [19] in a line: qHTS assay for small molecule agonists of the antioxidant response element (ARE) signaling pathway measured by Nrf2-dependant transcriptional activity (AID 720636; active = well fitted curve in the direction sought with a large enough effect in the repeat runs; an effect the other way counts as inactive or inconclusive;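 note: HepG2 cells with an ARE-driven luciferase reporter; % of control where 0% means no effect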). The essentials: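 In HepG2 cells engineered with an Nrf2-responsive luciferase gene, ARE induction was quantified as luminescence after 16 hr compound treatment at 37 C.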
Experiment [20] concerns the target Glucocorticoid receptor (Homo sapiens) (UniProt P04150). As to the kind of experiment: qHTS assay for small molecule antagonists of glucocorticoid receptor signaling (AID 588533; active = well fitted inhibition curve with a large enough effect in the signal ratio, with a control signal flat, not every such curve was filed as active; the % refers to the signal ratio). In outline: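 Antagonist-mode qHTS: compound titrations added to GRE-bla HeLa cells, then dexamethasone 2 nM final; 18 h, 37 C. CCF4 FRET fluorescence normalized to dexamethasone and DMSO; IC50 from Hill fit.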

Chain of Peroxisome proliferator-activated receptor delta (Homo sapiens) (Q03181 whole entry, looked up): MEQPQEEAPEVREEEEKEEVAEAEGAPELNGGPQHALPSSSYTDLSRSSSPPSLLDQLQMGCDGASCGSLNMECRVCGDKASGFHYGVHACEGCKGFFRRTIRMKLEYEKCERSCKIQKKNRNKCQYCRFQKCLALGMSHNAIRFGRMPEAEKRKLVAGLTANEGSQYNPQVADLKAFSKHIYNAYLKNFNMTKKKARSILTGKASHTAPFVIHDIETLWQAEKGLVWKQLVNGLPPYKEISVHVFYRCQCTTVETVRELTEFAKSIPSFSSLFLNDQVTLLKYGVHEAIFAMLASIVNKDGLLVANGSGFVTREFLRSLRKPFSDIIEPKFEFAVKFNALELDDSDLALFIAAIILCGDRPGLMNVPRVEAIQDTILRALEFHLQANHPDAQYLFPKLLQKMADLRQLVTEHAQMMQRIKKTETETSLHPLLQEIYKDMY
Chain of Thyroid hormone receptor beta (Homo sapiens) (P10828 whole entry, looked up): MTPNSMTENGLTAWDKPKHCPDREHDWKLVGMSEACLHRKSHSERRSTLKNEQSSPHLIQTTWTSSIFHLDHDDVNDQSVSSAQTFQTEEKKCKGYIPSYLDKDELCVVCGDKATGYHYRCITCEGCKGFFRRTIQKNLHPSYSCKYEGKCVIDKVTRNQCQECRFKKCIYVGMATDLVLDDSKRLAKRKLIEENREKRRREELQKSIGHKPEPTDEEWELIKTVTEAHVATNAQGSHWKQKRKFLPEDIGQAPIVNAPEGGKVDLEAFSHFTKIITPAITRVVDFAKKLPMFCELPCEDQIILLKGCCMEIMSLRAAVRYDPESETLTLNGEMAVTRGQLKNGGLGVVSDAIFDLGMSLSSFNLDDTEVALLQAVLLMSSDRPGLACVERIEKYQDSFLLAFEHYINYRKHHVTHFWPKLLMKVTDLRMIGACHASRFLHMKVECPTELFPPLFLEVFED
Chain of Glucocorticoid receptor (Homo sapiens) (P04150 whole entry, looked up): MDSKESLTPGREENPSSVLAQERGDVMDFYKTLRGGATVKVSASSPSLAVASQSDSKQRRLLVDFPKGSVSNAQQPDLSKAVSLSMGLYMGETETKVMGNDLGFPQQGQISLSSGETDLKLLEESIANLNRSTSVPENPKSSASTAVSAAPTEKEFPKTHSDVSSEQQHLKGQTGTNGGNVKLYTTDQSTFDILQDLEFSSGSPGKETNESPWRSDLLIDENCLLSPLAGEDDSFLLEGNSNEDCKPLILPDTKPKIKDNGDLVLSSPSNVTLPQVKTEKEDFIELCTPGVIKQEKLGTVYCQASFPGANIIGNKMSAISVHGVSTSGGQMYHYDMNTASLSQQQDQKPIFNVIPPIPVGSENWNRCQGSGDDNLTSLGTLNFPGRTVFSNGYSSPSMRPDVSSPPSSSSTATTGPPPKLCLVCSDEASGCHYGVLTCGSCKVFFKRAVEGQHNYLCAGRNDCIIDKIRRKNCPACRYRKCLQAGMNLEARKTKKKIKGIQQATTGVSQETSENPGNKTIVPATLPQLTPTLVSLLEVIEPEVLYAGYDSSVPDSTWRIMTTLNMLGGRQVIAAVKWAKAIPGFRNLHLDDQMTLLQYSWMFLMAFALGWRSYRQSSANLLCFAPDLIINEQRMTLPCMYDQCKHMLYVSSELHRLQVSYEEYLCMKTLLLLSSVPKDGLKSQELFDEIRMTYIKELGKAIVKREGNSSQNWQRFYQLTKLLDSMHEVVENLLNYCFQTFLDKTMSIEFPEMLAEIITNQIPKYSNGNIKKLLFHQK

Take `O=C(NC(=O)c1c(F)cccc1F)Nc1cc(Cl)c(OC(F)(F)C(F)C(F)(F)F)c(Cl)c1F` (configuration not stated): the call in experiment [1] was inactive. In addition, the max response in experiment [2] was 39.8%; in experiment [6] it was -6.84%; in experiment [7], 4.34% (inactive); in experiment [12], 6.43% (inactive); in [13] it was -22% (inactive); in experiment [14], -24.3% (inactive). Besides, the max response in [16] is 9.17% (inactive). Besides, the Potency entry in [3], in experiment [4], in [5] and in [15] was “inactive” in each case. Also, in experiment [8], the activity change % (negative = inhibition) was 12.6% (inactive). Further, the activation in experiment [9] was 2.49% (inactive); in experiment [10], 4.04% (inactive); in experiment [11], 6.63% (inactive).

Regarding `Cn1c(-c2ccccc2)cc(-c2ccccc2)[n+]1C`, the Potency result in experiment [17], in experiment [18] and in experiment [4] was “inactive” in each case. For the same molecule, the call in [1] was inactive. For the same molecule, the max response was 17.2% in [6]; -10.3% (inactive) in [7]; -0.162% (inactive) in [12]; -21.3% (inactive) in [13]; 5.36% (inactive) in experiment [14]; -12.3% (inactive) in experiment [16]. Moreover, the activation in experiment [11] is -2.45% (inactive).

For `Cc1ccccc1CO[C@@H]1C[C@@]2(C(C)C)CC[C@]1(C)O2`, in experiment [1], the molecule was called inactive. Moreover, the max response in experiment [2] is 49.2%; in experiment [6] it was 0.789%; in experiment [7], -22.7% (inactive); in experiment [12], 5.16% (inactive); in experiment [13], 1.88% (inactive); in experiment [14], -20.5% (inactive). In addition, the Potency entry in experiment [3], in experiment [18], in [4], in [5], in experiment [19] and in experiment [15] was “inactive” throughout. The activation in [10] is -3.81% (inactive); in [11], 0.466% (inactive).

Consider `Cc1cc(Cl)ccc1O[C@H](C)C(=O)O`, for which the Potency entry in experiment [17], in experiment [4], in experiment [5], in experiment [19] and in experiment [15] was “inactive” in each case. Moreover, the molecule was called inactive in experiment [1]. Moreover, the max response in [6] was -16.8%; in experiment [7], -2.52% (inactive); in [12] it was -1.51% (inactive); in [13] it was 7.37% (inactive); in experiment [14] it was 0.74% (inactive); in [16], -1.45% (inactive). In addition, the activity change % (negative = inhibition) in experiment [8] was 17.7% (inactive). Besides, the activation in experiment [9] is -0.679% (inactive); in experiment [10], 0.599% (inactive); in experiment [11], -2.24% (inactive).

Take `CCC(C)Nc1c([N+](=O)[O-])cc(C(C)(C)C)cc1[N+](=O)[O-]` (configuration not stated): the Potency result in [17], in [20], in experiment [3], in experiment [18], in experiment [4] and in experiment [5] was “inactive” each time. Further, in experiment [1], the outcome was inactive. Also, the max response in experiment [2] is -21.7%; in experiment [12] it was 8.22% (inactive); in [13], 11% (inactive); in experiment [14], -2.45% (inactive). In experiment [11], the activation was 5.25% (inactive).

Regarding `C=C(C)C(=O)OCC(CC)CCCC` (configuration not stated), the Potency entry in [17], in [20], in [18], in experiment [4], in experiment [5] and in [19] was “inactive” in each case. Further, the Potency entry in [15] is “inactive”. The max response in experiment [6] was -12.9%; in [7], -2.17% (inactive); in [12], 5.11% (inactive); in [13] it was -12.5% (inactive); in experiment [14], 2.46% (inactive); in experiment [16], -1.07% (inactive). For the same molecule, the activity change % (negative = inhibition) in [8] was 10.1% (inactive). The values for the activation in [9], in experiment [10] and in experiment [11] were -3.24% (inactive), -0.248% (inactive) and 1.05% (inactive), respectively.
